Test results: PubChem BioAssay AID624167 (Sanford-Burnham Center for Chemical Genomics, 2012)

test: Peg3 promoter luciferase inhibitors, potency, dose response, cell-based, HeLa, CREF/GAPDH counter-screen panel (AID 624167); conditions: CREF/GAPDH counter-screens; run 2, dose range 1, at 100 µM (top of the series)

Row | SMILES | inhibition
1 | CN(C(=O)COC(=O)/C=C/c1cccc([N+](=O)[O-])c1)C1CCS(=O)(=O)C1 (stereo not drawn) | -31.8%
2 | CC(C)CC1C(=O)N(Cc2cn(Cc3ccco3)nn2)CCS(=O)(=O)N1Cc1ccc(-c2ccc(F)cc2)cc1 (stereo not drawn) | 54.7%
3 | Cc1ccc(NC(=S)NC(=O)c2ccc(F)cc2)cc1S(=O)(=O)Nc1ccccc1Cl | 55.6%
4 | O=C(Nc1ccccc1)c1nc[nH]c1C(=O)NCCCCCCNC(=O)c1[nH]cnc1C(=O)Nc1ccccc1 | 83%
5 | CCCC(=O)NC(c1ccc(Cl)cc1)c1ccc2cccnc2c1O (stereo not drawn) | 70.1%
6 | Cc1cc(C)c2sc(NNC(=O)c3ccc(S(=O)(=O)N4CCc5ccccc5C4)cc3)nc2c1 | 62%
7 | COc1cccc(/C=N/NC(=O)c2c(C)nc3ccc(Cl)cn23)c1O | -51.4%
8 | Cc1cc(C)c(C)c(S(=O)(=O)N2CCN(C(=O)c3cc(=O)[nH]c4ccccc34)CC2)c1C | 80.6%
9 | CS(=O)(=O)c1ccc(-c2sc3ccccc3c2C#CCCO)cc1 | 81.8%
10 | Cc1ccc(OCC(=O)c2cc(C)n(-c3ccccc3)c2C)c([N+](=O)[O-])n1 | 65.4%
11 | O=C1C=CC(=O)N1c1ccc(-c2nc3ccccc3o2)cc1 | 90.3%
12 | COc1ccc(-n2c(O)c(/C=N/Nc3nc(C)cc(C)n3)c3ccccc3c2=O)cc1OC | -21.1%
13 | CN(C)S(=O)(=O)c1ccc(-c2csc(N/N=C/c3ccc(O)cc3)n2)cc1 | 91.1%
14 | CS(=O)(=O)c1ccc(-c2cn3cc(C(=O)O)ccc3n2)cc1 | 78.3%
15 | O=C(O)c1ccc(N/N=C/c2ccc3nccnc3c2)cc1 | 99.2%
16 | C/C(=N\NC(=O)c1c(C)nc2ccccn12)c1ccc(O)cc1O | 7.76%
17 | Nc1nonc1-n1nnc(C(=O)N/N=C/c2cc(Br)ccc2O)c1CNc1ccccc1 | 66.5%

Row | SMILES | inhibition
18 | CN(C)c1ccc(C=c2c3ccccc3n3c2cc(-c2ccccc2)[n+]3C)cc1 | 100%
19 | CCc1ccc(/C=C2\SC(=S)N(CCCC(=O)Nc3cc(C)on3)C2=O)cc1 | 84.8%
20 | CCCCCCCNC(=O)C1(CC2CC(c3cccc(Br)c3)=NO2)CCNCC1 (stereo not drawn) | 99.3%
21 | CC1CC(C)C(=O)C(C(CC2CC(=O)NC(=O)C2)OC(=O)CC(=O)c2ccccc2)C1 (stereo not drawn) | 90.5%
22 | O=C(N/N=C/c1ccc(Cl)c([N+](=O)[O-])c1)c1cc(-c2ccc3c4c(cccc24)CC3)n[nH]1 | 98.4%
23 | O=C(CNC(=O)C(c1ccccc1)c1ccccc1)N/N=C/c1ccc(O)cc1O | 22.3%
24 | Cc1ccsc1/C=N/Nc1cccc(C(=O)O)c1 | 96.5%
25 | CN(C)CC1CCC/C(=C\c2ccc(OC(=O)c3ccc(Cl)cc3)cc2)C1=O (stereo not drawn) | 84.9%
26 | O=C(N/N=C\c1c(O)ccc2ccccc12)c1ccc(Cn2cccn2)o1 | 34.2%
27 | CC1=CC2C(C(O)CC3(C)C2CC(C)C32OCOC23COCO3)C2(C)C/C(=C\O)C(=O)C=C12 (stereo not drawn) | 100%
28 | CC(=O)NC(c1ccc(Cl)cc1)c1ccc2cccnc2c1O (stereo not drawn) | 64.1%
29 | C=CCc1cccc(/C=N/NC(=O)C(C)Nc2cccc(C)c2)c1O (stereo not drawn) | 5.69%
30 | CCCC(=O)NC(c1ccccc1)c1ccc2cccnc2c1O (stereo not drawn) | 39.4%
31 | COc1ccccc1Nc1nc(-c2sc(NC(=O)c3ccco3)nc2C)cs1 | 19.4%
32 | CCc1ccn2cc(-c3ccc4c(c3)OCO4)nc2c1 | 97.5%
33 | Oc1[nH]c2ccc(Br)cc2c1N=NC(=S)N1CCOCC1 | 63.5%
